# “And” between values parts separate entries of the source, which are not always exact repeats. Equal entries are not always repeated. In all, about 16,000 compounds went through this assay and about 5,800 (36%) were called active. Another 23% or so got no clear call; they are omitted. This is one part of the list. Unmarked numbers belong to inactive results. The call rests on the fitted dose curve; in most records, active means well fitted curve in the direction sought with a large enough effect; inconclusive means small, poorly fitted or top-dose-only effect, or effect the other way; inactive means no such curve, though single readings can be large or run the other way.
# Molecular target: Cytochrome P450 2C19 (Homo sapiens) (UniProt P33261)
# Sequence (P33261 whole entry, looked up): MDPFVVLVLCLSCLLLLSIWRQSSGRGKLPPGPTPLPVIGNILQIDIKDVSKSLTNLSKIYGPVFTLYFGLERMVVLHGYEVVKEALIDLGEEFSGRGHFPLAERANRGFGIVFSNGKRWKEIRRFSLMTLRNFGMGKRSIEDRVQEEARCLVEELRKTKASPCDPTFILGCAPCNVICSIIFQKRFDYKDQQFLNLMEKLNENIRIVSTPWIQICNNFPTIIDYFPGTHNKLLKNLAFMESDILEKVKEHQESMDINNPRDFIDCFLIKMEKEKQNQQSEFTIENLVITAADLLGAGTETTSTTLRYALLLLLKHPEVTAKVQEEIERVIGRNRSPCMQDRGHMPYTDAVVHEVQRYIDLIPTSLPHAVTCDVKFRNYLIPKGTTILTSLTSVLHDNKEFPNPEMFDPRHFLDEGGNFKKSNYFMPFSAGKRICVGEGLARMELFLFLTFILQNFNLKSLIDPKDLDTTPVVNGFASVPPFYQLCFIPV
# Experiment: Cytochrome panel assay with activity outcomes
# Conditions: recombinant CYP, pro-luciferin dealkylation, luminescence, p450-cyp2c19; series mostly up to 57.1 µM
# On the % scale 0 is the no-effect control and ±100 the full control effect.
SMILES,AC50,"activity, negative = inhibition"
O=C(c1cc(C(F)(F)F)cc(C(F)(F)F)c1)N1CCC2(CC1)CCN(c1ccccn1)CC2,inactive,
C/C(=C\c1ccco1)C1C(C#N)=C(N)Oc2n[nH]c(-c3ccccc3)c21 (stereo not given),2.24 µM (active),
Cc1ccc(CNC(=O)C2CC(c3ccccc3[N+](=O)[O-])=NO2)o1 (stereo not given),7.94 µM (active),
O=c1c(CCc2ccccc2)nc2cncnc2n1Cc1ccc(F)cc1,6.31 µM (active),
O=C(CSc1nc2ccc([N+](=O)[O-])cc2s1)c1ccc2ccccc2c1,,-43.1% [at 11.4 µM]
Cc1c(CCO)c(=O)n(C)n1C(=O)c1ccc(F)cc1,17.8 µM (active),
O=C1/C(=C/c2cccnc2)SC(=S)N1Cc1ccco1,3.16 µM (active),
CCCCn1nc2cc(C(=O)NCCCCc3ccccc3)ccc2c1OCC,22.4 µM (active),
COC(=O)[C@@]1(Cc2ccccc2)[C@H]2c3cc(C(=O)N4CCCC4)n(Cc4cc(F)cc5c4OCOC5)c3C[C@H]2CN1C(=O)c1ccccc1,0.251 µM (active),
c1ccc(-c2nc(-c3cccs3)[nH]c2-c2ccccc2)cc1,6.31 µM (active),
CCn1c(SCC(=O)Nc2sc3c(c2C(N)=O)CCC(C)C3)nnc1-c1ccco1 (stereo not given),7.08 µM (active),
Clc1ccc(Sc2cc(N3CCOCC3)nc(-c3ccccc3)n2)cc1,3.55 µM (active),
COc1ccc(CCCC(=O)NC2CCCCC2)cc1,3.16 µM (active),
CCN1C(=O)[C@H]2[C@H]3[C@H](O)[C@H](O)C/C(=N/NC(=O)OCc4ccccc4)[C@@H]3CC[C@@H]2C1=O,,36.5% [at 11.4 µM]
COc1ccccc1-c1ccc2ncnc(NCc3ccccc3)c2c1,3.98 µM (active),
O=C(O)[C@H](CCc1ccccn1)c1ccccc1,,9.85% [at 11.4 µM]
Cc1cccc(C)c1-n1c(SCC(=O)NCc2ccco2)nc2ccccc2c1=O,4.47 µM (active),
CC(C)=CCC/C(C)=C/CO/N=C1/C[C@@H](O)[C@@H](O)[C@@H]2[C@@H]3C(=O)N(Cc4ccc5c(c4)OCO5)C(=O)[C@H]3CC[C@@H]12,,17.2% [at 11.4 µM]
COc1ccc(O[C@H]2C=C[C@@H](c3ccccc3)O[C@H]2COC(=O)CC/C(C)=N\O[C@@H](C)c2cn([C@H](CO)Cc3ccccc3)nn2)cc1,63.1 nM (active) and 631 nM (active),
Cc1cccc(NC(=O)CSc2nc(-c3ccccc3)c(C#N)c(=O)[nH]2)c1C,14.1 µM (active),
NCC[C@H](O)C(=O)N[C@H]1C[C@@H](N)[C@@H](O[C@H]2O[C@@H](CN)[C@@H](O)[C@@H](O)[C@@H]2O)[C@@H](O)[C@@H]1O[C@H]1O[C@@H](CO)[C@@H](O)[C@@H](N)[C@@H]1O,,8.94% [at 25.6 µM]
N#Cc1c(-c2ccccc2)nc(-c2ccccc2)[nH]c1=O,inactive,

SMILES,AC50,"activity, negative = inhibition"
Cc1cc(F)ccc1S(=O)(=O)Nc1ccccc1C(=O)Nc1ccccc1N1CCOCC1,1.58 µM (active),
[O-][n+]1c(CN2CCCCC2)nc2cccc3c2c1-c1ccccc1-3,,9.09% [at 11.4 µM]
CC(C)CC(C(=O)OCC(=O)Nc1ncc(Cl)cc1Cl)N1C(=O)c2ccccc2C1=O (stereo not given),2.24 µM (active),
Nc1nc(SCCc2ccccc2)c2[nH]cnc2n1,0.631 µM (active),
CCN=C(Nc1cccc(F)c1)SC1CC(=O)N(c2ccc(OC)cc2)C1=O (stereo not given),3.98 µM (active),
Cc1cc2ccccc2c[n+]1CC(O)C[n+]1cc2ccccc2cc1C,,3.92% [at 11.4 µM]
Nc1nonc1-n1nncc1-c1ccccc1,6.31 µM (active),
CN1C(=O)CC[C@@H]1c1cccnc1,inactive,
CCCC[C@@H]1C[C@H]1C(NC(=O)c1ccc(-c2ccccc2)cc1)c1ccc(-c2ccccc2)cc1 (stereo not given in full),inactive,
COCCn1c(=O)c(-c2cc(F)cc(F)c2)nc2cnc(N3CCNCC3)nc21,inactive,
CC(=O)ON(C(C)=O)S(=O)(=O)c1ccc(Cl)cc1,inactive,
COc1cccc(Sc2cc(N3CCOCC3)nc(-c3ccccc3)n2)c1,14.1 µM (active),
COc1ccc(-c2nc3cnc(Nc4ccccc4)nc3n(Cc3cccs3)c2=O)cc1,inactive,
O=C1c2c(O)cc(O)cc2O[C@@H](c2ccc(O)c(O)c2)[C@H]1O,inactive,
N#Cc1cccc(-c2ccc3ncnc(N4CCNCC4)c3c2)c1,inactive,
COc1cccc(-n2ccnc2SCC(=O)Nc2nccs2)c1,8.91 µM (active),
CCCCCCCCCCCCCCCC(=O)NC(C)C,inactive,
CN(C)C(=O)c1ccc(-c2nc(NCc3cccs3)c3ccccc3n2)cc1,10 µM (active),
CCCCn1c(SCc2c(C)noc2C)nc2cc(S(N)(=O)=O)ccc21,14.1 µM (active),
NC(N)=NN=Cc1c(Cl)cccc1Cl,inactive,
O=C(Nc1ccc(S(=O)(=O)N2CCCC2)cc1)c1ccc(CN2CCOCC2)cc1,inactive,
COc1ccc(C(=O)N2CCC3(CC2)CCN(c2ncccn2)CC3)cc1,inactive,

SMILES,AC50,"activity, negative = inhibition"
Cc1ccc(C(C(=O)NCc2ccco2)N(C(=O)CNC(=O)c2cccs2)c2ccc(C)cc2C)cc1 (stereo not given),1.12 µM (active),
CC(C)=CCC/C(C)=C/CO/N=C1/[C@H]2O[C@@H]2[C@@H](O)[C@H]2[C@H]1CCn1c(=O)n(-c3ccccc3)c(=O)n12,,18.2% [at 11.4 µM]
CC(C)(C)[Si](C)(C)c1c2c(nc3ccc(OCc4ccccc4)cc13)-c1cccc(=O)n1C2,inactive,
C=CCCCCCCCCC(=O)Nc1c[nH]c(=O)[nH]c1=O,inactive,
O=C(Nc1nc(-c2ccccc2)cs1)c1cccc([N+](=O)[O-])c1,1.58 µM (active),
CC1(C)SC(=S)N(Cc2ccc3c(c2)OCO3)C1N(O)C(=O)NC1CCCCC1 (stereo not given),3.55 µM (active),
COc1cccc(C(=O)N2N=C(c3cccc(OC)c3)CC2(O)C(F)(F)F)c1 (stereo not given),0.794 µM (active),
COc1ccc(/C=N/NC(=O)c2ccn[nH]2)cc1COc1ccc(F)cc1,3.55 µM (active),
CCNc1ncc2nc(-c3ccc(OC)cc3)c(=O)n(Cc3cccs3)c2n1,inactive,
Cn1c(=O)c2[nH]c(/N=N\N3CCN(CCO)CC3)nc2n(C)c1=O,,7.88% [at 11.4 µM]
C=C1C(=O)C=C2CN(C(=O)c3ccccc3)[C@@](Cc3ccc(F)cc3)(C(=O)OC)[C@@H]12,5.01 µM (active),
CNc1cc(-c2ccccc2C(F)(F)F)ncn1,inactive,
CC(C)CN(CC#N)CC(C)C,,2.34% [at 11.4 µM]
CN1CCN(c2ncc3ncc(=O)n(-c4ccccc4)c3n2)CC1,inactive,
O=S1(=O)OC(c2ccc(O)cc2)(c2ccc(O)cc2)c2ccccc21,,28.4% [at 11.4 µM]
CCCCCC1CCC(C(=O)NNC(=S)NCC)CC1 (stereo not given),17.8 µM (active),
O=C(N/N=C/c1cccc(F)c1)c1csc2c1CCCC2,7.08 µM (active),
Cc1ccc(CCN2CC(C(=O)NCCN3CCOCC3)CC2=O)cc1 (stereo not given),inactive,
COc1cccc(OC)c1OCCCN1CCOCC1,inactive,
CSCC[C@@H]1NC(=O)C/C=C\[C@@H](C)COC(=O)[C@@H](C)COC1=O,,30.8% [at 11.4 µM]
C/C(C[n+]1ccccc1)=N\N=C(N)N,,40.3% [at 11.4 µM]

# From PubChem BioAssay AID1851 (National Center for Advancing Translational Sciences (NCATS), 2009)
